About 2,700 (4%) of roughly 68,000 compounds showed an effect of 50% or more. This is one part of a sample in which strong results are shown more often than they occur.
What follows are compounds tested on Plasmodium berghei (assay: Screen against P. berghei liver stage (PbLuc), transformed with Luciferase, at 2uM). Conditions: tested at 2 uM.
Type: functional, HepG2

SMILES | INHIBITION [%]
Cc1nc(C)n(CC2CN(Cc3cccc4ccccc34)CCO2)n1 (configuration not stated) | -53.98
CCc1nnc2n1CCN(Cc1csc(-c3cnn(C)c3)n1)C2 | -4.69
CC(C)C1CN(C(=O)c2ccsc2)CCS1 (configuration not stated) | -9.94
Nc1nc2c(c(N3CCCC(OCc4ccccn4)C3)n1)CCNCC2 (configuration not stated) | -24.7
O=c1[nH]c(COc2ccc(Cl)cc2)nc2c1CCNC2 | 12
O=C(NCC1(O)COCCN(Cc2ccc(O)cc2)C1)c1cnccn1 (configuration not stated) | 30.1
COc1ccc(C2CN(c3cc(C)ncn3)CCN2C(C)=O)cc1 (configuration not stated) | -28.43
CCC(O)CNC(=O)c1cc(COc2ccc(OC)cc2Cl)[nH]n1 (configuration not stated) | 52.98
O=C(Nc1cc[nH]n1)c1ccc(COCC(F)(F)F)cc1 | -20.91
CCNC(=O)[C@@H]1CCCN1[C@@H](C(=O)NC)C1CC1 | 54.01
Cc1c[nH]cc1C(=O)N1CCN(CCc2cccs2)CC1 | -14.3
Fc1ccc(CN2CCCC(c3cc4ncccc4[nH]3)C2)cc1 (configuration not stated) | -6.41
CC1=Nc2c(c(=O)[nH]n2C(C)C)C(c2ccc(F)c(F)c2)S1 (configuration not stated) | -52.59
CC(C)[C@@H]1CN(C(=O)CN(C)Cc2ccccc2)C[C@H]1C(=O)O | 35.46
O=C(C1CCN(c2cccnn2)C1)N1CCOCC1 (configuration not stated) | 42.48
Cc1ccc(C(=O)N2CCc3ccc(=O)n(CCN(C)C)c3CC2)o1 | 5.77
O=C(C1CN(CC2CC2)CC12CCOCC2)N1CCCC1 (configuration not stated) | 31.41
Cc1noc(-c2ccc(N3CCCC(C(N)=O)C3)nc2)n1 (configuration not stated) | 22.86
CN(C)C(=O)CN1CCC2(COCc3cnc(-c4cccnc4)nc32)C1 (configuration not stated) | -55.8
CC(C)N1CCN(c2ccc3ccc(C(=O)NC4CCCC4)cn23)CC1 | 50.17
NC(=O)c1cc(-c2cccc(C(=O)O)c2)cs1 | 67.28
Cc1cn2c(=O)c(-c3ccnc(N(C)C4CCCCC4)n3)cnc2s1 | -35.83
O=C1CCC2(CCCN(C(=O)Cc3ccccn3)C2)N1 (configuration not stated) | 29.85
CN(c1ccc(C(=O)NCCN2CCOCC2)c(Cl)c1)S(C)(=O)=O | 2.31
Cc1cc(C)nc(N2CCC(c3cc(CCO)[nH]n3)C2)n1 (configuration not stated) | -92.86
O=S(=O)(NCCn1ccc(-c2cccs2)n1)C1CC1 | -49.59

SMILES | INHIBITION [%]
CC(NCc1cccc(COC2CCCC2)c1)c1cnn(C)c1 (configuration not stated) | 12.83
CNc1cncc(C2CCCN2c2cc(C)ncn2)n1 (configuration not stated) | 5.15
O=c1ccc2c(n1CCN1CCCC1)CCN(Cc1ccoc1)CC2 | -1.79
CCOCC(=O)N1C[C@H]2CN(CC3CC3)C(=O)[C@H]2C1 | -3.65
N#CCCN(c1ccc(F)cc1)S(=O)(=O)CC1CCCCO1 (configuration not stated) | -7.39
CCS(=O)(=O)c1ccc2oc([C@H]3CCN(Cc4ccccn4)C3)nc2c1 | 30.4
COc1ccc(S(=O)(=O)NCCn2cnc(C)cc2=O)cc1C | 11.94
CCN1CC2(CC1=O)CN(C(=O)c1cccs1)CCN(C(=O)N(C)C)C2 (configuration not stated) | -48.39
O=C(O)C(c1ccc2c(c1)OCO2)N1CCCC1 (configuration not stated) | 4.53
Cc1nc(CN(C)C2CCCN(c3cccnn3)C2)no1 (configuration not stated) | 51.21
CN(C)C(C(=O)N1CCCC1)c1ccccc1F (configuration not stated) | -12.23
CNc1cc(C2CCCNC2)nc(C)n1 (configuration not stated) | -23.54
CN1CCO[C@@H]2CN(C(=O)NCc3ccccc3)CC[C@@H]2C1 | 69.86
Cc1cccc(CN2CC[C@H]3[C@H]2CCN3Cc2cnn(C)c2)n1 | 46.68
N#Cc1cccc(N2CCCC3(CCC(=O)N(C4CCCC4)C3)C2)n1 (configuration not stated) | -11.07
Nc1ncc(-c2cccc(NC(=O)[C@@H]3CCCCN3)c2)cn1 | 14.95
O=C(Cc1csc(-c2ccoc2)n1)NCCCN1CCCCC1 | 6.85
COc1cccc(S(=O)(=O)NC(=O)CC2CCCC2)c1 | 14.02
Cc1nn(CC(=O)Nc2ccc(F)cc2)c(N)c1C#N | 58.12
CC[C@H]1N(CC2CCOCC2)CCC[C@]12CCC(=O)N2 | 65.91
Cc1nnc(NCc2cccnc2N(C)C)c(C#N)c1C | 53.03
Cc1nn(CCO)c(C)c1CNCc1cccnc1N(C)C | 23.42
CCC(C)NC(=O)NCc1cc2n(n1)CCCN(C1CCCCC1)C2 (configuration not stated) | -15.12
CCCc1noc(CCC(=O)N2CCCC2c2ccc(OC)cc2)n1 (configuration not stated) | 30.29
CC/C=C(/C)C(=O)NS(=O)(=O)c1ccc(C#N)cc1C(F)(F)F | 6.08
CN(Cc1cccnc1)C[C@@H]1OC[C@H]2CN(Cc3ccoc3)CC[C@H]21 | 55.7

SMILES | INHIBITION [%]
c1ccc(CN2C[C@H]3CC[C@@H](C2)N(Cc2nnc(C4CC4)o2)C3)cc1 | -14.49
Cc1n[nH]c(C)c1NC(=O)CN1CCCC1c1noc(C(C)C)n1 (configuration not stated) | 15.28
CC1(C)CN(CCC(=O)NCc2cccc(Cl)c2)CC[C@]1(C)O | -70.63
N#CCCN(C(=O)CN1CCCC1c1ccsc1)c1ccccc1 (configuration not stated) | -37.2
Cn1ncc2c1CCCC2NCc1cccc(C(F)(F)F)c1 (configuration not stated) | 13.24
O=C(NCc1c(F)cccc1Cl)c1cc(CN2CCCC(O)C2)on1 (configuration not stated) | 52.51
CCc1cc(C(F)(F)F)c2c(C)nn(CC(=O)O)c2n1 | 57.33
CNc1cc(C)nc(C2COCCN2Cc2csc(C)n2)n1 (configuration not stated) | 52.03
Cc1cccc(CN2C(=O)C[C@H]3[C@@H]2CCN3Cc2nccs2)n1 | 31.5
Cc1ncsc1CCN(C)Cc1ccc(Br)o1 | 34.18
O=C(c1ccno1)N1CCOC[C@H](Oc2ccc(C(F)(F)F)cc2)C1 | 28.05
CCN1CCN(c2ccc(CNC(=O)c3cnn(C)c3C)cn2)CC1 | 21.83
Cc1cnn(CC2CCCN2c2ncnc3sccc23)c1 (configuration not stated) | 37.87
COc1coc(C(=O)Nc2nc(C)cs2)cc1=O | -1.29
CN(C(=O)c1cccc(C#N)c1)c1nnc(C2CCOC2)s1 (configuration not stated) | 53.95
CC(=O)N1CCC2(CCN(S(=O)(=O)c3ccccc3)CC2)C1 | 11.18
Cc1cccc(-n2nc(CC(C)C)nc2CS(C)(=O)=O)c1 | 3.92
O=C(C(c1ccc(F)cc1)N1CCCCC1)N1CCn2cncc2C1 (configuration not stated) | 50.59
O=C(Nc1ccc2c(c1)OCO2)N1CCN(CCn2cccn2)CC1 | 43.57
Cc1nn(C)c(Cl)c1CNCc1ccc(OCC(N)=O)cc1 | -5.1
CCn1c(SCC(=O)N2CCOCC2)nc2cc(C)[nH]c2c1=O | 33.58
O=C1CCCc2[nH]c(=O)c(C(=O)N(CC3CCCCC3)C3CC3)cc21 | 67.44
O=C(NCc1cccnc1N1CCCCC1)c1ccc2cc[nH]c2c1 | 15.75
CC(C)(C)NC(=O)NC(=O)CN1C=Nc2ccccc2S1(=O)=O | 13.24
Cc1cccc(CN2CCc3nnc(CN4CCCC4=O)n3CC2)n1 | -43.47
CCc1cc(NCc2ccccc2CN2CCCC2)n2ncnc2n1 | -23.61

SMILES | INHIBITION [%]
COc1cccc(Cn2cc(C3=CCN(CCO)CC3)cn2)c1 | 13.24
CCn1c(C2CCN(C(=O)c3cc(CC(C)C)no3)CC2)nn(C)c1=O | 51.31
CN(C)C(=O)CN1CCOCC2(CCN(CC3CCOCC3)CC2)C1 | 12.68
Clc1ccc(OCCCN2CCOC(Cn3cncn3)C2)cc1 (configuration not stated) | 9.17
CC(C)c1ccc(S(=O)(=O)N2CCCC3(CCCN3S(C)(=O)=O)C2)cc1 (configuration not stated) | 42.62
CCOc1ncccc1NC(=O)N1CCCN(C(=O)OC)CC1 | 12.81
CSCCC(NC(N)=O)C(=O)NCc1cnn(-c2ccccc2)c1 (configuration not stated) | -12.03
CCCn1nc(C)c2c1NC(=O)CC2c1ccc(CN2CCCC2)s1 (configuration not stated) | 5.02
CCN1CCCC(O)(CNCc2ccc3c(c2)OCO3)C1 (configuration not stated) | 35.84
CN(Cc1ccccc1)C(=O)CN1CCCC(Cn2cncn2)C1 (configuration not stated) | 45.5
CCCN1C[C@@H]2CC[C@H]1CN(Cc1ccc(-n3cccn3)cc1)C2 | 47.25
CCC(=O)N1CCCC1C(=O)N1CCC(Cc2ccc(F)cc2)CC1 (configuration not stated) | 69.52
Cn1c(=O)n(C)c2cc(C3SCC(=O)Nc4ccsc43)ccc21 (configuration not stated) | 74.91
COCC(O)CN(C)c1cc(C(F)(F)F)nc(-c2cccnc2)n1 (configuration not stated) | -2.47
Cc1nc(CN2CCN(S(=O)(=O)N3CCOCC3)CC2)oc1C | -9.04
CC(C)c1nc2c(n1C)CCN(CCS(=O)(=O)c1ccccc1)C2 | 18.35
CSc1nc2ncc3c(=O)n(CCN4CCCCC4)ccc3n2n1 | 8.9
CN(C)C[C@@H]1CN(C2CCN(c3ccc(Cl)cc3)CC2)C[C@@H]1CO | 63.46
Cc1nc(-c2cccnc2)ncc1C(=O)N1CCCCC(N)C1 (configuration not stated) | 6.22
O=C(Nc1ccc(N2CCCCC2)nc1)N1CCc2sccc2C1 | -4.09
O=C(C1CCCCO1)N1CCc2ncnc(NCCO)c2CC1 (configuration not stated) | 57.89
O=C(O)c1c(-c2cccnc2)ncc2c1CCN(CC1CCOC1)C2 (configuration not stated) | 21.13
CC1CN(c2ncccc2C(=O)Nc2cccc3c2CCCC3)CCN1 (configuration not stated) | 39.51
O=S(=O)(Cc1ccc(Br)cc1)NCCO | 17.51

— ChEMBL document CHEMBL4513216, “Probing the Open Global Health Chemical Diversity Library for Multistage-Active Starting Points for Next-Generation Antimalarials” (ACS Infect Dis, 2020)
